# An excerpt weighted towards active compounds, which were near 0.76% of everything screened.
# Rv3671c protease = inhibits the M. tuberculosis serine protease Rv3671c; 320,000 tested, 0.048% active; inhibition, % at 5.96 µM; in the data active = inhibition above about 38%;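 also: extracellular domain of Rv3671c used as enzyme; 0% = enzyme with DMSO and 100% = no enzyme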
# Mtb betalactam = beta-lactam sensitization of Mtb H37Rv; M. tuberculosis H37Rv growth with meropenem, percent inhibition; inhibition, % at 25 µM; 330,000 tested, 0.27% active; call rule not given here;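 also: growth measured after seven days incubation then overnight dye step; 0% = bacteria only wells and 100% = bacteria with antibiotic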
# FadD28 binding = M. tuberculosis FadD28 bisubstrate binding inhibition. FadD28 bisubstrate probe binding, fluorescence polarization. inhibition, % at 12.5 µM. 360,000 tested, 0.22% active. AID 588549; in the data active = inhibition above about 8.5%, passing the limit was not always enough
# Mtb UGM inh = inhibitors of M. tuberculosis UDP-galactopyranose mutase; P9WIQ1; purified UGM, fluorescence polarization probe displacement; inhibition, % at 10 µM; 320,000 tested, 0.06% active; AID 504406; in the data active = inhibition above about 10%, passing the limit was not always enough
# Target sequence (P9WIQ1 whole entry, looked up): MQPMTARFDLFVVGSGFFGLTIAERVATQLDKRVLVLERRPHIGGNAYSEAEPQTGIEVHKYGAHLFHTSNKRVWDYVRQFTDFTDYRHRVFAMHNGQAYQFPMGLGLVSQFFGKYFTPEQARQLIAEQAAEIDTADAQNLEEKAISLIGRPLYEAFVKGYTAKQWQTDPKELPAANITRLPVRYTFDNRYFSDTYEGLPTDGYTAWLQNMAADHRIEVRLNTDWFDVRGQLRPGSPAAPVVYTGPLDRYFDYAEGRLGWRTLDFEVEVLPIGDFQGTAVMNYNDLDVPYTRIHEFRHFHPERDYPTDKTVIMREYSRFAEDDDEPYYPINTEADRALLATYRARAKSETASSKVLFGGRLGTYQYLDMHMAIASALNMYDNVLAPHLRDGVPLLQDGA
# Vc quorum ag = quorum light induction in luxS cqsA deficient V. cholerae; V. cholerae BH1578 lux reporter, luminescence, 6 h; activation, % at 18.7 µM; 350,000 tested, 0.16% active; in the data active = activation mostly above about 9.7%, no sharp cut-off
# PrP 5UTR inh = suppresses PrP 5' UTR mRNA reporter expression | cell-based PrP 5' UTR mRNA reporter, plate reader | 340,000 tested, 0.35% active | inhibition, % (concentration not given with the values); in the data active = inhibition above about 52%; also: 0 = median of the neutral control wells
# Numbers without * were called inactive; i = inactive; . = no result given.
SMILES,Rv3671c protease,Mtb betalactam,FadD28 binding,Mtb UGM inh,Vc quorum ag,PrP 5UTR inh
Cc1cnc(C)c(N2CCN(Cc3nc(-c4ccccc4)no3)CC2)n1,8.5,0.0,-1.2,-1.6,-1.1,-18.2
CCc1ccc(OCC(=O)O/N=C(\N)c2ccncc2)c(Br)c1,3.3,3.8,-0.7,1.9,4.3,-54.8
CCc1cccc2c(C(=O)CN3C(=O)NC4(CCCCC4)C3=O)c[nH]c12,-5.2,3.5,13.3*,4.1,i,-27.4
CCc1cccc2c(C(=O)CN3C(=O)NC4(CCCCCC4)C3=O)c[nH]c12,-9.8,-9.8,52.6*,-1.8,i,0.5
CC(C)OCC(O)CCc1n[nH]c(=S)n1-c1ccccc1 (stereo not drawn),-2.5,2.8,-1.4,1.0,-0.6,-8.2
COc1ccc(C(=O)Nc2ccc(OC)c([N+](=O)[O-])c2)cc1Br,-20.9,-0.5,-2.2,0.1,29.2*,-17.3
CCOc1cc(/C=C2\CCCc3c2nc2ccccc2c3C(=O)O)ccc1OC,-14.1,1.5,0.0,44.4*,0.6,-16.6
Cc1ccc(-c2nc3ccccc3nc2-c2ccccc2)cc1,1.8,-15.0,-4.8,1.4,-0.7,-5.3
Cc1ccc(CSCCNC(=O)c2ccc(NS(C)(=O)=O)cc2)cc1,-7.3,-6.9,15.4*,0.1,0.8,-14.5
CCCn1nnnc1NCc1cccc(OC)c1,-5.2,5.2,-2.7,0.6,0.8,-23.0
COc1ccccc1CNC(=O)C1CSC2(C)CCC(=O)N12 (stereo not drawn),-1.3,7.2,-3.1,0.3,i,-23.6
COc1ccc(/C=C2/SC(=S)N(CCC(=O)O)C2=O)cc1,-4.5,-9.7,0.1,2.8,i,62.8*
CCc1cccc2c(/C=N/NC(=O)c3cccc(S(=O)(=O)Nc4ccccc4Cl)c3)c[nH]c12,11.2,47.0,34.1*,1.1,-0.3,-27.4
COc1ccc(/C=C/C(=O)N(C)Cc2cccs2)cc1S(=O)(=O)N1CCOCC1,8.1,4.5,26.0*,-0.2,-0.2,0.7
CC(C)(C)c1ccc(NC(=S)NCc2cccs2)cc1,-4.0,57.2,42.1*,-1.3,-1.1,-30.8
Cc1ccc(C(=O)CSc2nc(N)cc(=O)[nH]2)cc1,1.1,-3.3,-3.2,0.3,-0.5,-25.3
O=C(O)c1ccccc1C1=Nc2ccc(O)cc2Oc2cc(O)ccc21,20.0,-4.5,-1.3,14.3*,1.4,-7.8
COc1ccc(NS(=O)(=O)c2ccc(NS(=O)(=O)c3cccc(C(=O)O)c3)cc2)cc1,-3.1,-6.8,-2.6,3.8,-0.3,-11.8
CN(C)S(=O)(=O)c1cc(NC(=O)CSc2ncc(C(F)(F)F)cc2Cl)ccc1Cl,-38.6,5.5,12.6*,-0.4,0.6,-15.4
Cc1cc(C)cc(N(CC(=O)N2CCc3ccccc32)S(=O)(=O)c2c(C)noc2C)c1,0.1,-3.2,-0.6,0.0,-0.3,-5.0
O=C(NCCc1ccc(F)cc1)c1cccc2c1C(=O)c1ccc(N3CCC(Cc4ccccc4)CC3)cc1S2(=O)=O,-23.0,5.5,1.1,11.3*,i,-10.1
CCc1ccccc1NC(=O)CSc1nc2n[nH]c(C)c2c(=N)n1-c1cccc(OC)c1,-2.0,8.2,-14.9,0.5,i,-22.3
COc1ccc2c(c1)nc(SCC(=O)c1ccc(Br)s1)n2C,-10.7,10.5,-4.0,2.1,i,-0.6
O=C(O)c1cccc(-n2cccc2/C=C/[N+](=O)[O-])c1,10.8,-6.2,13.0*,1.3,-0.8,-5.3
Cc1cc2nc(-c3cccnc3SCC(=O)NC(C)C)[nH]c2cc1C,-0.1,2.7,-5.7,-0.7,-0.5,-65.3
SMILES,Rv3671c protease,Mtb betalactam,FadD28 binding,Mtb UGM inh,Vc quorum ag,PrP 5UTR inh
COc1ccc(/C=C2/C(=O)N=C(N)N2C)cc1OC,1.6,-4.5,-0.4,-0.1,16.7*,-22.4
CCOC(=O)C1(C)CCCN(C(=O)C(c2ccccc2)c2ccccc2)C1 (stereo not drawn),.,.,-0.2,.,1.2,.
COc1ccc(NC(=O)NS(=O)(=O)c2ccc(C)cc2)cn1,.,18.5,-0.2,67.4*,-5.6,-16.5
CSc1ccccc1N=CC1=C(O)CC(C)(C)CC1=O,0.8,2.4,-1.0,-0.5,17.9*,-9.7
Cc1cccc(NC(=O)CN2C(=O)N/C(=C\c3ccc(-c4cccc(C(=O)O)c4)o3)C2=O)c1,-2.6,2.1,42.7*,2.9,-0.4,-26.1
Cn1cccc1/C=C1/C(=O)NC(=S)N(Cc2ccc(F)cc2)C1=O,16.6,99.1,44.0*,-0.8,-0.3,-5.2

# Bioassay records deposited in PubChem by several laboratories.
